Reference: PubChem BioAssay (EPA / NIEHS)
Where “and” joins values, the source holds several entries; their conditions need not be identical. Equal values may be shown once. Results filed as inconclusive are left out. Some compounds were tested as several samples or in several runs, with calls that do not always agree. Calls of active or inactive are those of the source. How the source made its calls, unless noted: active means hit-call score of the fitted dose curve at least 0.9, where 1 is the maximum; inconclusive means response in the unintended direction; inactive means score below 0.9.

Columns and labels:
[1] = read-out: Tumor necrosis factor receptor 1 (TNFRSF1A), TNFRSF1A (gene 7132); experiment: LTEA_HepaRG_TNFRSF1A: Life Technologies and Expression Analysis (LTEA) Assay for Tumor necrosis factor receptor 1 (TNFRSF1A) using HepaRG (AID 2283535; active means hit-call score of the fitted dose curve at least 0.9, where 1 is the maximum; inactive means score below 0.9); details: mRNA level, 48 h; actives raise or lower the signal
Procedure, shortened: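 HepaRG, 48 h plating then 48 h chemical exposure, serum-free induction media; 8-pt CRC from 100 uM, half-log, 0.5% DMSO vehicle, duplicates. Readout: TaqMan qRT-PCR (Fluidigm), housekeeping-gene normalized; bidirectional fit vs DMSO.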

[2] = read-out: Thyroid Hormone Responsive (THRSP), THRSP (gene 7069); experiment: LTEA_HepaRG_THRSP: Life Technologies and Expression Analysis (LTEA) Assay for Thyroid Hormone Responsive (THRSP) using HepaRG (AID 2283536; active means hit-call score of the fitted dose curve at least 0.9, where 1 is the maximum; inactive means score below 0.9); details: mRNA level, 48 h; actives raise or lower the signal
Procedure, shortened: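 Differentiated HepaRG cells treated 48 h in serum-free induction medium with 8 half-log concentrations up to 100 uM (0.5% DMSO), duplicates. THRSP mRNA by TaqMan qRT-PCR normalised to ACTB, GAPDH, POLR2A; bidirectional fit versus DMSO.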

[3] = read-out: Cellular tumor antigen p53 (Homo sapiens) (UniProt P04637); experiment: LTEA_HepaRG_TP53: Life Technologies and Expression Analysis (LTEA) Assay for Tumor Protein P53 (TP53) using HepaRG (AID 2283537; active means hit-call score of the fitted dose curve at least 0.9, where 1 is the maximum; inactive means score below 0.9); details: mRNA level, 48 h; actives raise or lower the signal
Procedure, shortened: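 TP53 transcript measured by qRT-PCR, normalized to three housekeeping genes, after 48 h treatment of human HepaRG cultures with chemicals from 100 uM downward in half-log steps (0.5% DMSO vehicle, serum-free induction medium). Up- or down-regulation fitted against DMSO.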

[4] = read-out: UDP glucuronosyltransferase (UGT1A1), UGT1A1 (gene 54658); experiment: LTEA_HepaRG_UGT1A1: Life Technologies and Expression Analysis (LTEA) Assay for UDP glucuronosyltransferase (UGT1A1) using HepaRG (AID 2283538; active means hit-call score of the fitted dose curve at least 0.9, where 1 is the maximum; inactive means score below 0.9); details: mRNA level, 48 h; actives raise or lower the signal
Procedure, shortened: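 Readout is UGT1A1 transcript level by qRT-PCR, normalized to three housekeeping genes, after 48 h chemical treatment of HepaRG cells. Concentrations ran from 100 uM down in half-log steps with 0.5% DMSO, and gain or loss relative to DMSO was fitted.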

[5] = read-out: UDP glucuronosyltransferase (UGT1A6), UGT1A6 (gene 54578); experiment: LTEA_HepaRG_UGT1A6: Life Technologies and Expression Analysis (LTEA) Assay for UDP glucuronosyltransferase (UGT1A6) using HepaRG (AID 2283539; active means hit-call score of the fitted dose curve at least 0.9, where 1 is the maximum; inactive means score below 0.9); details: mRNA level, 48 h; actives raise or lower the signal
Procedure, shortened: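 qRT-PCR readout of UGT1A6 mRNA (normalized to ACTB/GAPDH/POLR2A) in differentiated HepaRG cells after 48 h chemical exposure; 8 concentrations, top 100 uM, half-log steps, 0.5% DMSO. Bidirectional curve fit relative to DMSO baseline.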

[6] = read-out: X-box binding protein 1 (XBP1), XBP1 (gene 7494); experiment: LTEA_HepaRG_XBP1: Life Technologies and Expression Analysis (LTEA) Assay for X-box binding protein 1 (XBP1) using HepaRG (AID 2283540; active means hit-call score of the fitted dose curve at least 0.9, where 1 is the maximum; inactive means score below 0.9); details: mRNA level, 48 h; actives raise or lower the signal
Procedure, shortened: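 HepaRG, 48 h exposure, 8-pt half-log CRC top 100 uM, 0.5% DMSO vehicle, duplicates. Readout: TaqMan qRT-PCR of XBP1 mRNA, housekeeping-normalised (ACTB/GAPDH/POLR2A); bidirectional fit vs DMSO baseline.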

[7] = LTEA_HepaRG_LDH_cytotoxicity: Cytotoxicity Assessment in the Life Technologies and Expression Analysis (LTEA) Assay (AID 2283563);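 on AC50: LDH activity released into spent culture medium as a marker of cell death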
Procedure, shortened: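 HepaRG (human liver line), 48 h exposure, 8-pt half-log series from 100 uM, 0.5% DMSO vehicle, duplicates. Read-out: LDH in spent medium. Positive-direction fit vs DMSO baseline.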

[8] = biological target: Cellular tumor antigen p53 (Homo sapiens) (UniProt P04637); experiment: TOX21_p53_BLA_p2_ratio: Tox21 HCT-116 p53 Agonism Beta-lactamase Assay, Ratio, Phase 2 (AID 2283592)
Procedure, shortened: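 In this cell-based reporter format, HCT116 cells were dosed with chemicals delivered from DMSO by 217-fold dilution and incubated 16 h at 37C. Emission at 460 and 530 nm after 2 h CCF4-AM loading provided the ratio, fitted upward versus DMSO.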

[9] = TOX21_p53_BLA_p3_viability: Viability Assessment in the Tox21 HCT-116 p53 Agonism Beta-lactamase Assay, Phase 3 (AID 2283593);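 further: cells exposed to compound for 16 h before reading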
Procedure, shortened: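 HCT116 cells, 4000/well, dosed 5 h after plating by pin transfer (217-fold dilution from DMSO stock) and incubated 16 h at 37C, 5% CO2. Viability read as ATP luminescence with CellTiter-Glo after 30 min at room temperature.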

[10] = biological target: Cellular tumor antigen p53 (Homo sapiens) (UniProt P04637); experiment: TOX21_p53_BLA_p3_ratio: Tox21 HCT-116 p53 Agonism Beta-lactamase Assay, Ratio, Phase 3 (AID 2283596)
Procedure, shortened: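 HCT116 p53-bla cells (4000/well) given compound in DMSO (217-fold dilution) after 5 h, incubated 16 h at 37C. CCF4-AM substrate 2 h at room temperature; 460/530 nm emission ratio, gain fitted against DMSO.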

[11] = TOX21_p53_BLA_p4_viability: Viability Assessment in the Tox21 HCT-116 p53 Agonism Beta-lactamase Assay, Phase 4 (AID 2283597);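 further: hits lower the luminescence signal meaning cytotoxicity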
Procedure, shortened: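 We seeded HCT116 p53 reporter cells at 4000/well and waited 5 h. We then added compounds in DMSO at a 217-fold dilution and incubated for 16 h. Viability was read as CellTiter-Glo luminescence after 30 min at RT.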

[12] = biological target: Cellular tumor antigen p53 (Homo sapiens) (UniProt P04637); experiment: TOX21_p53_BLA_p5_ratio: Tox21 HCT-116 p53 Agonism Beta-lactamase Assay, Ratio, Phase 5 (AID 2283599)
Procedure, shortened: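 HCT-116 p53-bla cells (4000/well) plated 5 h, dosed with compound (217-fold DMSO dilution) for 16 h at 37 C; CCF4-AM substrate 2 h at room temperature. Activity is the 460/530 nm emission ratio (405 nm excitation), fitted in gain-of-signal direction versus DMSO.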

[13] = TOX21_p53_BLA_p5_viability: Viability Assessment in the Tox21 HCT-116 p53 Agonism Beta-lactamase Assay, Phase 5 (AID 2283600)
Procedure, shortened: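 Compounds, pinned from DMSO at 217-fold dilution, were left on the cells for 16 h. The viability endpoint was ATP content measured by CellTiter-Glo luminescence, where falling signal reflects cytotoxicity.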

[14] = biological target: Cellular tumor antigen p53 (Homo sapiens) (UniProt P04637); experiment: TOX21_p53_BLA_p4_ratio: Tox21 HCT-116 p53 Agonism Beta-lactamase Assay, Ratio, Phase 4 (AID 2283601)
Procedure, shortened: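 HCT-116 p53 beta-lactamase reporter cells (4000/well) preincubated 5 h, then compound (217-fold dilution of DMSO stock) for 16 h at 37C. CCF4-AM substrate added 2 h at room temperature; 460/530 nm emission ratio fitted upward versus DMSO.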

[15] = Tanguay_ZF_120hpf_MORT_legacy: (Legacy) Oregon State University Tanguay Lab 120 Hour Post-fertilization zebrafish Assay for Mortality (AID 2283633)
Procedure, shortened: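 Brightfield scoring of embryo death (binary) at 24 and 120 hpf; static exposure 6–120 hpf, 28C, sealed and foil-covered. Pronase-dechorionated 5D wild-type larvae, single embryo per well. DMSO 0.64% v/v; trimethyltin chloride 5uM positive control.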

[16] = Tanguay_ZF_120hpf_YSE_legacy: (Legacy) Oregon State University Tanguay Lab 120 Hour Post-fertilization zebrafish Assay for Yolk Sac Edema (AID 2283634);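 on AC50: actives raise the incidence of yolk sac edema above the DMSO baseline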
Procedure, shortened: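 Binary brightfield scoring of yolk sac edema at 120 hpf; DMSO baseline, gain-of-signal fitting. Dechorionated 5D larvae, one per well, static exposure 6–120 hpf, 28C, 0.64% DMSO. Dead embryos not scored.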

[17] = Tanguay_ZF_120hpf_AXIS_legacy: (Legacy) Oregon State University Tanguay Lab 120 Hour Post-fertilization zebrafish Assay for Body Axis Malformation (AID 2283635);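 on AC50: potency for an increased fraction of larvae scored with body axis malformation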
Procedure, shortened: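 Embryos: 5D wild-type, pronase-dechorionated 4 hpf; static exposure 6–120 hpf, 28C, sealed, dark, 1 embryo/well, 0.64% DMSO. 120 hpf axis malformation scored present/absent; dead embryos excluded. Analysed as gain of signal vs DMSO.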

[18] = ATG_XTT_Cytotoxicity: Cytotoxicity Assessment in the Attagene TRANS-FACTORIAL HepG2 Assay (AID 2283584)
Procedure, shortened: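 XTT readout of cell number in transfected HepG2 cells, 24 h post-dosing; DMSO serves as negative control and baseline, with activity taken as loss of viability signal.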

[19] = TOX21_p53_BLA_p2_viability: Viability Assessment in the Tox21 HCT-116 p53 Agonism Beta-lactamase Assay, Phase 2 (AID 2283591);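 further: compound exposure lasted 16 h at 37 °C; actives lower the ATP signal meaning cytotoxicity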
Procedure, shortened: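 HCT116 p53-bla cells, 4000/well, dosed after 5 h plating (217-fold dilution of DMSO stocks) and incubated 16 h at 37C. Viability taken as cellular ATP by CellTiter-Glo luminescence after 30 min RT; signal loss marks cytotoxicity.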

Measured: AC50

Cellular tumor antigen p53 (Homo sapiens), sequence (P04637 whole entry, looked up): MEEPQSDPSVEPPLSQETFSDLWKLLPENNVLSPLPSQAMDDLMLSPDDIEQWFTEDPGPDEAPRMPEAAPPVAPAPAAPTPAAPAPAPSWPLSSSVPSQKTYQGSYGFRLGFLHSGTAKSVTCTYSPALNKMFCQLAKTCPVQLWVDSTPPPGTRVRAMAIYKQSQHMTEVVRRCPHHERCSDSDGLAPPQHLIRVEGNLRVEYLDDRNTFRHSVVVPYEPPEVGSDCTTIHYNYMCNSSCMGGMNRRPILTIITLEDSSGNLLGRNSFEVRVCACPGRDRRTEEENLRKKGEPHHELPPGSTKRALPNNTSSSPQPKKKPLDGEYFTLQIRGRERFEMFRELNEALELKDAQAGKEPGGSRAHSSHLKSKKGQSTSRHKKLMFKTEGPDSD

CC(O)CCO (configuration not stated)
not listed: [18] | [19]
inactive: all other assays above

c1ccc(C2CO2)cc1 (configuration not stated)
not listed: [8] | [11] | [18] | [19]
inactive: all other assays above

N#CC(Br)(Br)C(N)=O
active: [11] 70.2 µM
not listed: [12] | [19]
inactive: all other assays above

CNC(=O)Oc1cccc2c1OC(C)(C)C2
active: [4] 3.38 µM | [17] 6.79 µM
not listed: [11] | [18]
inactive: all other assays above

O=[N+]([O-])C(Br)(CO)CO
inactive: [1] | [2] | [4] | [5] | [6] | [7] | [18] | [16] | [17]

CCOC(=O)[C@]1(c2ccccc2)Oc2ccccc2[C@@H]1N
inactive: [6] | [16] | [17]
active: [1] 90.8 µM | [2] 3.18 µM | [4] 83.1 µM | [5] 80 µM | [7] 77.6 µM

CCCSC(=O)N(CCC)CCC
not listed: [8] | [9] | [14] | [19]
inactive: all other assays above

[Cl-].[Cl-].[Hg+2]
active: [2] 21.8 µM | [9] 68.5 µM and 26.1 µM | [11] 32.1 µM and 9.76 µM and 12 µM | [13] 85.2 µM and 19 µM and 18.5 µM | [16] 4.25 µM | [17] 3.84 µM
inactive: [1] | [3] | [4] | [5] | [6] | [18] | [9]

Cc1ccc(N=C=O)cc1N=C=O
active: [2] 19.3 µM | [7] 33.1 µM
not listed: [18] | [19]
inactive: all other assays above

c1ccc(NNc2ccccc2)cc1
not listed: [9] | [11] | [13] | [14] | [15] | [17] | [19]
inactive: all other assays above

COP(=S)(OC)SCN1C(=O)c2ccccc2C1=O
not listed: [15] | [18] | [19]
inactive: all other assays above

Cc1ccc(N)c(N)c1
active: [4] 50 µM
not listed: [18] | [19]
inactive: all other assays above

C[C@]12C=CC3=C4CCC(=O)C=C4CC[C@H]3[C@@H]1CC[C@@H]2O
inactive: [1] | [5] | [7] | [18] | [15]
active: [2] 15.7 µM | [4] 1.01 µM | [6] 72.4 µM | [16] 48.8 µM

COC(=O)Nc1nc2ccccc2[nH]1
active: [4] 31.4 µM | [8] 10.1 µM and 7.91 µM | [10] 12.9 µM and 8.81 µM | [12] 15 µM and 15.4 µM | [16] 47.5 µM
not listed: [13] | [14] | [15] | [19]
inactive: all other assays above

O=C(Nc1ccccc1)c1ccccc1I
active: [2] 27.1 µM | [4] 13.1 µM | [6] 13.2 µM | [7] 40.5 µM | [16] 51.3 µM
inactive: [1] | [5]

C=CCc1ccc2c(c1)OCO2
not listed: [18]
inactive: all other assays above

Brc1ccc(Oc2ccccc2)cc1
not listed: [11] | [14] | [18] | [19]
inactive: all other assays above

OCCCl
not listed: [11] | [12] | [13] | [14] | [15] | [18] | [19]
inactive: all other assays above

CC(C)COC(=O)c1ccccc1C(=O)OCC(C)C
inactive: [1] | [2] | [4] | [5] | [6] | [7] | [18] | [16] | [17]

Cc1cccc(N)c1N
active: [2] 32.3 µM | [4] 17.2 µM | [6] 50 µM | [11] 26.8 µM | [16] 10.6 µM | [17] 27.8 µM
inactive: [3] | [5] | [7] | [19] | [8] | [9] | [10] | [11] | [12] | [13] | [15]

CCOc1cccc(C2(N3CCN(c4ccccc4)CC3)CCC(C)CC2)c1 (configuration not stated)
active: [4] 43.5 µM
inactive: [1] | [2] | [3] | [5] | [6] | [7] | [10] | [16] | [17]

CN(C)[C@@H]1C(=O)C(C(N)=O)=C(O)[C@@]2(O)C(=O)C3=C(O)c4c(O)cccc4[C@@](C)(O)[C@H]3C[C@@H]12
not listed: [18] | [19]
inactive: all other assays above
